According to PubChem BioAssay (NCATS):
“And” between values parts separate entries of the source, which are not always exact repeats. Equal entries are not always repeated. Inconclusive results are not listed. Entries that show only a call come without a potency. Values without a mark were called inactive. The source made the active and inactive calls. Calls follow the shape of the dose curve; as a rule, active = well fitted curve in the direction sought with a large enough effect; inconclusive = small, poorly fitted or top-dose-only effect, or another doubt; inactive = no such curve, though single readings can be large; an effect the other way counts as inactive or inconclusive. *1 amine or outer side, *2 acyl side, *3 side chain or, on linkers, in order; H or OH if unused. Where a SMILES comes first, the peptide text is derived from it. Bridges are numbered along the chain shown (N, C = ends). [ ]: non-standard residue; d: D form. The star is where a group is joined. ξ: configuration not given here. ΔAla(3-NHCONH2) = NC(=O)NC=C(N)C(=O)O; X2 = NC1=NCCC(C(N[*:1])C(=O)[*:2])N1; ξβ3hOrn = NCCCC(N)CC(=O)*; Dap = NC[CH](N)C(=O)O

Assays:
[1] = target: Cytochrome P450 3A7 (Homo sapiens) (UniProt P24462); experiment: Cytochrome P450 family 3 subfamily A member 7 (CYP3A7) small molecule antagonists: luciferase biochemical qHTS assay (AID 1963596); details: P450-Glo CYP3A7 enzyme luminescence, 1 h; series mostly up to 57.4 µM; also: nearly all actives have a fitted effect of over 40% in size
Cytochrome P450 3A7 (Homo sapiens), sequence (P24462 whole entry, looked up): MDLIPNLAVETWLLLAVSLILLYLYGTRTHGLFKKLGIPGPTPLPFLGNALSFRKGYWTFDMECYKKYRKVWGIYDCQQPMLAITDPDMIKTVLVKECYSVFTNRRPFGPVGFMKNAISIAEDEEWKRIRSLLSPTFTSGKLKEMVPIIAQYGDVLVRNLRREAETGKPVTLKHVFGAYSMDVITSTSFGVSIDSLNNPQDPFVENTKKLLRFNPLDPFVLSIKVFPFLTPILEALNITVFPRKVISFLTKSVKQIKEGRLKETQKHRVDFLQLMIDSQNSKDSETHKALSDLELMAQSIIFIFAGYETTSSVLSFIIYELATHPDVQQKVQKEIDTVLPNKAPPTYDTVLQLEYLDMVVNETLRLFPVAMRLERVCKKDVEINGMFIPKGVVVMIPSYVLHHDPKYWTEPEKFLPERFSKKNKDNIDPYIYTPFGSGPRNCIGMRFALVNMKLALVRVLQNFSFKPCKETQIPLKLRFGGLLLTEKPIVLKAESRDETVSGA
Summary of the method: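 Luminescence read-out (relative luminescence units) after 20 min with detection reagent, which stops the reaction. Enzyme, proluciferin substrate and compound preincubated 10 min, RT; NADPH regeneration system then started 1 h reaction. Ketoconazole as positive control.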

[2] = Viability qHTS for spleen associated tyrosine kinase inhibitor (SYKi) naive MV4-11 cells (AID 1963823); details: MV4-11 AML viability, CellTiter-Glo luminescence, 72 h; series mostly up to 45 µM; also: nearly all actives have a fitted effect of over 40% in size; also: potency is read from the fitted curve at half-maximal effect
Summary of the method: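 Read-out: CellTiter-Glo luminescence. Exposure: 72 hr, 37 C, 5% CO2, 95% humidity. Cells: MV4-11 without SYK inhibitor history, 500/well, qHTS format.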

[3] = Viability qHTS for spleen associated tyrosine kinase inhibitor (SYKi) drug resistant MV4-11 cells (AID 1963824); details: SYKi-resistant MV4-11 viability, CellTiter-Glo, 72 h; series mostly up to 45 µM; also: nearly all actives have a fitted effect of over 35% in size; also: potency is read from the fitted curve at half-maximal effect
Summary of the method: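 SYK-inhibitor-resistant MV4-11 AML cells were seeded at 500 per well onto compound and cultured 72 hours (37 °C, 5% CO2). CellTiter-Glo was then added, and after 10 min at room temperature, luminescence gave viability.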

[4] = Cellular viability qHTS for adrenocortical cancer (ACC) cell line SW-13 (AID 1963989); details: SW-13 ACC cells viability, CellTiter-Glo, 48 h; activity (max response): active compounds read low; also: nearly all actives have a fitted effect of over 65% in size; also: potency is read from the fitted curve at half-maximal effect;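 as to activity (max response): cells grown in serum-free medium with ITS supplement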
Summary of the method: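 48 h treatment, SW-13 in ITS/DMEM serum-free; doses up to 46 uM; readout CellTiter-Glo luminescence; curve fit four-parameter logistic.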

[5] = Cellular viability qHTS for adrenocortical cancer (ACC) cell line NCI-H295R (AID 1963990); details: CellTiter-Glo ATP luminescence, 48 h; series mostly up to 46.1 µM; also: nearly all actives have a fitted effect of over 60% in size; also: potency is read from the fitted curve at half-maximal effect
Summary of the method: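 Compound titrations (up to 46 uM final) are applied to NCI-H295R cultures for 48 h at 37C. Viable cell number is estimated by CellTiter-Glo signal, normalised to DMSO and doxorubicin controls.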

Row | SMILES | Potency [1] | Potency [2] | Potency [3] | activity (max response) [4] | Potency [5] | activity change, negative = inhibition [1] | viability (% of control) [2] | viability, % of control [3] | activity change, negative = viability loss [5] | Potency [4]
1 | O=C1C(=O)c2ccccc2C(O)=C1C1CCC(c2ccc(Cl)cc2)CC1 (stereo not given) | inactive | inactive | inactive | 9.49% | inactive |  |  |  |  | 
2 | COc1ccc(CCC(C)=O)cc1 | inactive | inactive | inactive | -3.66% | inactive |  |  |  |  | 
3 | C[N+](C)(C)CCCCCCCCCC[N+](C)(C)C | inactive | inactive | inactive | 14.5% | inactive |  |  |  |  | 
4 | O=C(NCN1CCOCC1)c1cnccn1 | inactive | inactive | inactive | -5.4% | inactive |  |  |  |  | 
5 | NC(=O)COCCN1CCN(C(c2ccccc2)c2ccc(Cl)cc2)CC1 (stereo not given) | inactive | inactive | inactive | 0.82% | inactive |  |  |  |  | 
6 | CC(=O)CCCCn1c(=O)c2c(ncn2C)n(C)c1=O | inactive | inactive | inactive | 7.09% | inactive |  |  |  |  | 
7 | NCCCC(N)CC(=O)NCC1NC(=O)C(CO)NC(=O)C(N)CNC(=O)C(C2CCN=C(N)N2)NC(=O)C(=CNC(N)=O)NC1=O (stereo not drawn) (H-[Dap]S[Dap](ξβ3hOrn)[ΔAla(3-NHCONH2)][X2]; lactam 1-C; configuration not given here) |  |  |  | -2.59% |  | 0.114% [at 0.91 µM] | 84.9% [at 0.588 µM] | 101% [at 0.588 µM] | 3.92% [at 0.587 µM] | 
8 | O=C(Nc1ccc(Cl)cc1)Nc1ccc(Cl)c(Cl)c1 | inactive | 9440 nM (active) | 9440 nM (active) |  | 4110 nM (active) |  |  |  |  | 2590 nM (active)
9 | CN(N=O)C(=O)N[C@@H]1[C@@H](O)[C@H](O)[C@@H](CO)O[C@@H]1O | inactive | inactive | inactive | 0.228% and 12.5% | inactive |  |  |  |  | 
10 | Cc1ccc(C(=O)c2ccc(CC(=O)O)n2C)cc1 | inactive | inactive | inactive | 4.18% | inactive |  |  |  |  | 
11 | CN1CCN(C(c2ccccc2)c2ccccc2)CC1 | inactive | inactive | inactive | -4.21% | inactive |  |  |  |  | 
12 | O[C@@H]1CO[C@H]2[C@@H]1OC[C@@H]2O | inactive | inactive | inactive | -0.327% | inactive |  |  |  |  | 
13 | CC(=O)N(CC(O)CO)c1c(I)c(C(=O)NCCO)c(I)c(C(=O)NCC(O)CO)c1I (stereo not given) | inactive | inactive | inactive | 7.39% | inactive |  |  |  |  | 
14 | O=C1OC(OC(=O)c2cccnc2Nc2cccc(C(F)(F)F)c2)c2ccccc21 (stereo not given) | inactive | inactive | inactive | 6.27% | inactive |  |  |  |  | 
15 | CC(=O)NCCCS(=O)(=O)O | inactive | inactive | inactive | 5.88% | inactive |  |  |  |  | 
16 | CC(C)NC(=O)c1ccc(C=O)cc1 | inactive | inactive | inactive | 10.9% | inactive |  |  |  |  | 
17 | O=C(O)Cc1cccc(-c2cc(CCCCCCc3ccc(O[C@H]4O[C@H](CO)[C@@H](O)[C@H](O)[C@@H]4O)c(-c4cccc(CC(=O)O)c4)c3)ccc2O[C@H]2O[C@H](CO)[C@@H](O)[C@H](O)[C@@H]2O)c1 |  |  |  | 8.49% |  | -19.9% [at 0.91 µM] | 99.5% [at 0.588 µM] | 113% [at 0.588 µM] | -4.2% [at 0.587 µM] | 
18 | Cc1cc(-c2cc(OC(=O)c3ccccc3)ccc2Cl)cc2nnc(Nc3ccc(OCCN4CCCC4)cc3)nc12 | inactive | 2000 nM (active) | 1590 nM (active) | 9.34% | inactive |  |  |  |  | 
19 | CCC(=O)c1ccc(O)cc1 | inactive | inactive | 7500 nM (active) | 5.38% | inactive |  |  |  |  | 
20 | O=C(O)CCCCC(=O)O | inactive | inactive | inactive | 10.5% | inactive |  |  |  |  | 
21 | C[N+]1(C)CCCC(OC(=O)C(O)(c2ccccc2)c2ccccc2)C1 (stereo not given) | inactive | inactive | inactive | -0.325% | inactive |  |  |  |  | 
22 | CCCc1c2oc(C(=O)O)cc(=O)c2cc2c(=O)cc(C(=O)O)n(CC)c12 | inactive | inactive | inactive | -2.58% | inactive |  |  |  |  | 
23 | CN1N=C(C(N)=O)CCC1=O | inactive | inactive | inactive | 11.7% | inactive |  |  |  |  | 
24 | C[C@@H]1CCC[C@H](C)N1 | inactive | inactive | inactive | 4.32% | inactive |  |  |  |  | 
25 | CC(=O)Nc1ccn(C2COC(COC(=O)c3ccccc3)O2)c(=O)n1 (stereo not given) | inactive | 2310 nM (active) | 1640 nM (active) | -9.44% | inactive |  |  |  |  | 
26 | Cc1cccc(C)c1NC(=O)c1ccccc1C(=O)O | inactive | inactive | inactive | 8.06% | inactive |  |  |  |  | 
27 | COc1cc(C(=O)NCc2ccc(OCCN(C)C)cc2)cc(OC)c1OC | inactive | inactive | inactive | -6.7% | inactive |  |  |  |  | 
28 | Cc1cc(C)c(NC(=O)CN(CC(=O)O)CC(=O)O)c(C)c1Br | inactive | inactive | inactive | 9.39% | inactive |  |  |  |  | 
29 | O=C1c2ccccc2C(=O)C1c1ccccc1 | inactive | inactive | inactive | 5.96% | inactive |  |  |  |  | 
